One assay has as its system CRL-7250. Kind of assay: Cytotoxic Profiling of Annotated Libraries Using Quantitative High-Throughput Screening (AID 1296008). Also: potency is read from the fitted curve at half-maximal effect. As to max response: % is scaled to controls: 0 for no effect and ±100 for the full control effect. The settings on record: Five cell lines viability, CellTiter-Glo ATP luminescence, 48-72 h; max response: hits give low values. A digest of the protocol: (§1)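 Cytotoxicity was measured as CellTiter-Glo ATP luminescence, read after 10 min at room temperature. Compound treatment of the cells lasted 48 or 72 hr at 37 degrees Celsius in a qHTS format.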
A general note: ATP-based viability assays read luminescence as a measure of living cells.

For a further assay, the system named is HEK293. The description is as above. The settings on record: Five cell lines viability, CellTiter-Glo ATP luminescence, 48-72 h; max response: hits give low values. A digest of the protocol:
as §1

The subject of assay [1] is HaCat. Described as above. The settings on record: Five cell lines viability, CellTiter-Glo ATP luminescence, 48-72 h; max response: hits give low values. A digest of the protocol:
as §1

In a further assay the test system is KB-3-1. The assay is described as above. As to conditions: Five cell lines viability, CellTiter-Glo ATP luminescence, 48-72 h; max response: hits give low values. A digest of the protocol: as §1
For another assay, the system named is NIH3T3. Described as above. The settings on record: Five cell lines viability, CellTiter-Glo ATP luminescence, 48-72 h; max response: hits give low values. A digest of the protocol:
as §1

The test system of assay [2] is HACAT. As to the kind of experiment: qHTS assay to identify novel small-molecules to repurpose for Merkel cell carcinoma treatment (AID 1296009). The settings on record: MCC and control cell lines, CellTiter-Glo viability, 72 h; at 44.8 µM (top of the series) unless noted. A digest of the protocol: (§2)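 Cell viability measured by CellTiter-Glo following 72 hr compound treatment at 37 degree celsius, with NPC and MIPE libraries tested in 8- and 11-point concentration series.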

Another assay concerns MCC-13. The description is as above. As to conditions: MCC and control cell lines, CellTiter-Glo viability, 72 h; series mostly up to 46 µM. A digest of the protocol: as §2
The next assay relates to TAB165. Kind of assay: qHTS profiling for inhibitors of Plasmodium falciparum proliferation (AID 504749).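 Also: 0% = DMSO vehicle and full inhibition = artemisinin control.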 As to conditions: P. falciparum in erythrocytes, SYBR Green DNA, 72 h; series mostly up to 28.7 µM. In short, it runs like this: (§3)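 In a 72 h erythrocytic culture (37 C, humidified, 5% CO2) at 2.5% hematocrit and 0.3% starting parasitemia, compounds were tested; SYBR Green I in detergent lysis buffer stained parasite DNA overnight.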
(Quantitative high-throughput screening tests each substance at several concentrations.)

Another assay concerns W2. The description is as above. The settings on record: P. falciparum in erythrocytes, SYBR Green DNA, 72 h; series mostly up to 28.7 µM. In short, it runs like this:
as §3

For a further assay, the system named is HEK293T. As to the kind of experiment: qHTS assay to identify novel small-molecules to repurpose for Merkel cell carcinoma treatment (AID 1296009). As to conditions: MCC and control cell lines, CellTiter-Glo viability, 72 h; at 44.8 µM (top of the series). In short, it runs like this:
as §2

SMILES strings stand for the structures. Where “and” joins values, the source holds several entries; their conditions need not be identical. Equal entries are not always repeated. Results filed as inconclusive are left out. The source holds several records for some structures; these can differ, active in one and inactive in another. Unmarked numbers belong to inactive results. Calls of active or inactive are those of the source. Calls follow the shape of the dose curve; as a rule, active = well fitted inhibition curve with a large enough effect; inconclusive = small, poorly fitted or top-dose-only effect; inactive = flat fitted curve, though single readings scatter.
Also: nearly all actives have a fitted effect of over 60% in size.

For the compound `C[C@H](NC(=O)Cc1cc(F)cc(F)c1)C(=O)N[C@@H]1C(=O)N(C)c2ccccc2-c2ccccc21`, the call in the assay on CRL-7250, with HaCat [1], in the assay with KB-3-1 and with HACAT [2] was inactive. The max response is -10.7% in the assay with HEK293; -1.56% in the assay on HaCat [1]; 1.83% in the assay with KB-3-1; -12.2% and -1.62% in the assay with NIH3T3. Besides, in the assay on MCC-13, the Potency result was “inactive”.

For `O=C1CCC(N2C(=O)c3ccccc3C2=O)C(=O)N1` (stereo not drawn), the Potency entry in the assay with TAB165, with W2 and in the assay on MCC-13 was “inactive” in each case. The max response is 1.53% with CRL-7250; -7.21% in the assay on HEK293; 0.83% and 2.13% in the assay on KB-3-1; -0.804% with NIH3T3. The compound was classed as inactive in the assay with CRL-7250, with HEK293, with NIH3T3, with HACAT [2] and in the assay with HEK293T.

Regarding `COc1cc(Nc2ncc3c(n2)-c2ccc(Cl)cc2C(c2c(F)cccc2OC)=NC3)ccc1C(=O)O`, the Potency in the assay with CRL-7250 is 20.6 µM (active); in the assay with HEK293, 23.1 µM (active); with HaCat [1] it was 16.4 µM (active) and 833 nM (active); in the assay on KB-3-1, 2.09 µM (active); in the assay on NIH3T3, 7.43 µM (active). Besides, in the assay with HEK293, the max response was -33.7%.

`CNC[C@H](O)c1cccc(O)c1`: the Potency result in the assay on TAB165 and with MCC-13 was “inactive” each time. The max response was -1.79% and -10.1% in the assay on CRL-7250; 1.65% and -9.71% with HEK293; -21.3% in the assay on HaCat [1]; 3.69% in the assay on KB-3-1; 3.51% in the assay on NIH3T3. The call in the assay with HaCat [1], with KB-3-1, with NIH3T3 and in the assay with HACAT [2] was inactive.

For `O=NN(CCCl)C(=O)NCCCl`, the Potency entry in the assay on TAB165 and in the assay with MCC-13 was “inactive” each time. Moreover, the max response was -1.64% in the assay with CRL-7250; -4.95% with HaCat [1]; 10.2% and 5.9% in the assay on KB-3-1; 3.76% and 1.65% in the assay on NIH3T3. Further, the outcome in the assay with CRL-7250, with HaCat [1] and in the assay with HACAT [2] was inactive. The outcome with HEK293 and in the assay with HEK293T was “inactive; activator” in each case.

For `CC(C[N+](C)(C)C)OC(N)=O` (stereo not drawn), the Potency result in the assay on TAB165, in the assay with W2 and with MCC-13 was “inactive” throughout. The max response is 0.597% with CRL-7250; 3.57% in the assay with HEK293; 3.39% and 7.21% in the assay on KB-3-1. The call in the assay on CRL-7250, in the assay with HEK293, with HaCat [1], with NIH3T3, with HACAT [2] and in the assay on HEK293T was inactive.

As for `Cc1ccnc(NS(=O)(=O)c2ccc(NC(=O)Nc3ccc(S(=O)(=O)Nc4nccc(C)n4)cc3)cc2)n1`, the Potency was 0.372 µM (active) in the assay on CRL-7250; 0.418 µM (active) with HEK293; 1.48 µM (active) in the assay on HaCat [1]; 2.35 µM (active) in the assay on KB-3-1; 2.09 µM (active) with NIH3T3. Besides, the max response is -2.52% with CRL-7250, -3.29% in the assay on HEK293, -9.99% with HaCat [1] and -7.88% in the assay on NIH3T3. For the same compound, the compound was called inactive with KB-3-1. Moreover, the Potency result with MCC-13 is “inactive”.

Regarding `CC(C=CC1=C(C)CCCC1(C)C)=CC=CC(C)=CC(=O)O`, the max response in the assay on CRL-7250 was -11.2%; in the assay with HEK293, 1.74%; with KB-3-1, 4.44%; in the assay on NIH3T3 it was -0.0926%. Besides, the call in the assay on HEK293, with HaCat [1], with KB-3-1, in the assay on NIH3T3, with HACAT [2] and with HEK293T was inactive. For the same compound, in the assay with MCC-13, the Potency entry is “inactive”.

With `CC(c1cc2ccccc2s1)N(O)C(N)=O` (stereo not drawn), the Potency result in the assay on TAB165, in the assay with W2 and with MCC-13 was “inactive” each time. Besides, the max response in the assay with CRL-7250 was -2.06%; with HaCat [1], -0.226% and -8.25%; with KB-3-1, 0.162% and -9.2%; in the assay on NIH3T3, 3.52%. For the same compound, the compound was classed as inactive in the assay on CRL-7250, in the assay on HEK293, with NIH3T3 and with HEK293T.

Take `NC(=O)c1cnccn1`: the Potency entry in the assay with TAB165, with W2 and with MCC-13 was “inactive” in each case. Further, the max response was 3.02% and 1.22% in the assay on CRL-7250; -0.963% in the assay with HEK293; -6.4% in the assay on HaCat [1]; -14% with KB-3-1; 3.86% and 2.38% in the assay on NIH3T3. Further, the outcome with HEK293, in the assay on HaCat [1], with KB-3-1, in the assay with HACAT [2] and in the assay with HEK293T was inactive.

Regarding `Cc1cnc(Nc2ccc(OCCN3CCCC3)cc2)nc1Nc1cccc(S(=O)(=O)NC(C)(C)C)c1`, the Potency was 3.72 µM (active) in the assay with CRL-7250, 5.17 µM (active) in the assay on HEK293, 5.8 µM (active) in the assay on HaCat [1] and 6.51 µM (active) with KB-3-1. The max response in the assay with HEK293 is 0.504%; in the assay on HaCat [1], 2.79%; with KB-3-1 it was 5.89%. Moreover, in the assay on NIH3T3, the compound was called inactive. For the same compound, the Potency entry in the assay with MCC-13 was “inactive”.

On to `CC(C)OC(=O)C1=CN(C(=O)c2ccc(F)c(F)c2)CC(C)(C)c2c1[nH]c1ccccc21`, for which the max response in the assay on CRL-7250 was 1.22%; with HEK293 it was -9.23% and -19.6%; in the assay on HaCat [1], -4.65%; with KB-3-1, -6.75% and 0.0694%; with NIH3T3, 3.45% and -0.558%. In addition, in the assay on CRL-7250, the call was inactive. Besides, in the assay with MCC-13, the Potency result is “inactive”.

For the compound `COc1ccc([C@@H]2CC(=O)c3c(O)cc(O[C@@H]4O[C@H](CO[C@@H]5O[C@@H](C)[C@H](O)[C@@H](O)[C@@H]5O)[C@@H](O)[C@H](O)[C@@H]4O)cc3O2)cc1O`, the max response in the assay on CRL-7250 is -5.3%; with HaCat [1], -2.14% and 4.84%; in the assay with KB-3-1 it was 2.27%; in the assay with NIH3T3 it was 2.09%. The compound was classed as inactive in the assay with CRL-7250, in the assay with HEK293, with KB-3-1, in the assay with NIH3T3 and in the assay with HEK293T. Besides, the Potency entry in the assay with MCC-13 is “inactive”.

For the origin of these results see PubChem BioAssay (NCATS).
